Compounds with a hit are over-represented: about 11% of the library has one in this group of screens.
PI5P4Ka inh – inhibitors of human PI5P4K alpha. P48426. PI5P4Kalpha enzyme, ADP-Glo luminescence, 60 min; stronger effect = lower value. max response, %. actives 1.2% (n = 330,000). AID 652105; active means max response of -50% or lower; inconclusive means between -30% and -50%; inactive means -30% or higher; further: value at the top dose of about 77 µM
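Reactions run in 0.038 M HEPES pH 7.4, 0.28 mM EGTA, 0.1% CHAPS and 5% DMSO, with PI5P4Kalpha, substrate, compound and 5 microM ATP final, one hour at room temperature. Readout is ADP-Glo luminescence.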
BAZ2B block – inhibitors of human BAZ2B bromodomain | Q9UIF8 | AlphaScreen BAZ2B-H3K14Ac peptide displacement | Potency, µM (top dose mostly 114 µM), usual class: inhibitors | actives 4.4% (n = 360,000); further: nearly all actives have a fitted effect of over 60% in size
Target sequence (Q9UIF8 whole entry, looked up): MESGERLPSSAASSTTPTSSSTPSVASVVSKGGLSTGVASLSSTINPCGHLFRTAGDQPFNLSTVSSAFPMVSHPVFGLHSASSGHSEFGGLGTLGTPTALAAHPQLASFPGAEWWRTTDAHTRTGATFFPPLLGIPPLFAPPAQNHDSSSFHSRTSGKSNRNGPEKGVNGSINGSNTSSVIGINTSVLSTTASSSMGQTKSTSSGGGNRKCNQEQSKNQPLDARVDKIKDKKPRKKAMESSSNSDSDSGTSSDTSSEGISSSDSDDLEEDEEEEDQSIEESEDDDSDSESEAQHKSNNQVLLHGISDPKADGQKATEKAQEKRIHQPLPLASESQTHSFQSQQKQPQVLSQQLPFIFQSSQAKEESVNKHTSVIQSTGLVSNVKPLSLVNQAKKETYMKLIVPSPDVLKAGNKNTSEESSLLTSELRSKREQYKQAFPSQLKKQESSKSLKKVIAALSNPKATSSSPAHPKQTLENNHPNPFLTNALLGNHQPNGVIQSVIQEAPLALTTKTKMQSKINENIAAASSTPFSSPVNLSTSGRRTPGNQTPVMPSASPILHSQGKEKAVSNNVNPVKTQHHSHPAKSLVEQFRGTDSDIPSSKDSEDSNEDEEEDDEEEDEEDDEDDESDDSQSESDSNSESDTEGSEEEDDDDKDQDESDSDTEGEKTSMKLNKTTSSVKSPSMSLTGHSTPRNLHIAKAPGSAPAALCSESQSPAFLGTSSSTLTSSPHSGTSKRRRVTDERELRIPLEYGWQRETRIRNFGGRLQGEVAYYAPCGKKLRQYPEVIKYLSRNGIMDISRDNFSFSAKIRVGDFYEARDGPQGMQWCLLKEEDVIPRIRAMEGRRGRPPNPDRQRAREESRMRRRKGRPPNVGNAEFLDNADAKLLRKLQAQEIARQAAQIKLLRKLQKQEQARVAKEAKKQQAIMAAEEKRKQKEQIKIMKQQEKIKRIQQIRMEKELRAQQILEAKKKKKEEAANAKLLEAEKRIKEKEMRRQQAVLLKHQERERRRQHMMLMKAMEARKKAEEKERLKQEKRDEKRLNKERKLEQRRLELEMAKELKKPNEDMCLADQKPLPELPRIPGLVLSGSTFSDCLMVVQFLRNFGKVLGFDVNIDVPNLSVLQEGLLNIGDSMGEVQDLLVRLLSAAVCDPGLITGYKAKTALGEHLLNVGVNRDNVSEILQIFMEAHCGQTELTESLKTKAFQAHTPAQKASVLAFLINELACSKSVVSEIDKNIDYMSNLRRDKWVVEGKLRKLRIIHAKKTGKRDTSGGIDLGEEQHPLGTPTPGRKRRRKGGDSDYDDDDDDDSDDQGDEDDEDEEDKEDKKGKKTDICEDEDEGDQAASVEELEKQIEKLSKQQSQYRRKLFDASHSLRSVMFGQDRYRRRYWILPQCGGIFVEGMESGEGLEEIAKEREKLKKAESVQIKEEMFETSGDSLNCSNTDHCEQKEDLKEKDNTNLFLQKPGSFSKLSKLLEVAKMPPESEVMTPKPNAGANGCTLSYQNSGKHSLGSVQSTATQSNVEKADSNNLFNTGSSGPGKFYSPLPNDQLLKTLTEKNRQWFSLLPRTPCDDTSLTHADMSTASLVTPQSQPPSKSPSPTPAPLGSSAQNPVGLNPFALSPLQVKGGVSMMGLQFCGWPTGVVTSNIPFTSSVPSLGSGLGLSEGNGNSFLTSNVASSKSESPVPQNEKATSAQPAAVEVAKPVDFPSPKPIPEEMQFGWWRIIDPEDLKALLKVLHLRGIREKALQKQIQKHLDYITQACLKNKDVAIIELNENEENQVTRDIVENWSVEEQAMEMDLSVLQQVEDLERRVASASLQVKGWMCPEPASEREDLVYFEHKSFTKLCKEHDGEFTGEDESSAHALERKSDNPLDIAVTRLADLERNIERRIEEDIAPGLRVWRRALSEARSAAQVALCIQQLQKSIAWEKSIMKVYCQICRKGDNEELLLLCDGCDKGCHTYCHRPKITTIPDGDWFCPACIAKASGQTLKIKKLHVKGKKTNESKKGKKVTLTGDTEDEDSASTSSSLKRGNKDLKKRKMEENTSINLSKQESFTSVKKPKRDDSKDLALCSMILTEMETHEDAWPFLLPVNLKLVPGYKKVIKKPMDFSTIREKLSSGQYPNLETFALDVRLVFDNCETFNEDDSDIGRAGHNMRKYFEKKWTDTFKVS
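Complex of BAZ2B and biotin-H3K14Ac (50 nM apiece) forms over 30 min at RT, then faces library compounds up to 110 uM for another 30 min; AlphaScreen beads added, 20 min dark incubation, luminescence read.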
JMJD2A Tudor inh – blocks the human JMJD2A Tudor domain; O75164; AlphaScreen JMJD2A-Tudor / H3K4me3 peptide binding; Potency, µM (highest dose often 114 µM), most hits filed as inhibitors; actives 4.4% (n = 390,000); further: nearly all actives have a fitted effect of over 50% in size
G9a inh – G9a (human) methyltransferase inhibition. Potency, µM (series often up to 102 µM), hits mostly inhibitors. G9a H3K9 monomethylation, AlphaScreen, 2 h. Q96KQ7. actives 8.8% (n = 350,000); further: nearly all actives have a fitted effect of over 75% in size
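AlphaScreen detection with an anti-monomethyl H3K9 antibody quantified product after a 2 h room-temperature reaction containing 500 nM biotinylated H3K9 peptide, 20 µM SAM and 20 nM enzyme, which had been preincubated 15 min with compound.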
HP1b binding inh – blocks HP1-beta chromodomain binding to methylated histone tails. P83916. AlphaScreen HP1-beta / biotin-H3K9me3 peptide binding. Potency, µM (series often up to 114 µM), actives largely listed as inhibitors. actives 0.56% (n = 390,000); further: nearly all actives have a fitted effect of over 70% in size
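HP1-beta protein (50 nM final) preincubated 30 min at room temperature with biotinylated H3(1-18)K9me3 peptide (50 nM) in PBS pH 7.4, 0.01% Tween-20, then compound added for 30 min. AlphaScreen streptavidin donor/nickel chelate acceptor beads (10 ug/mL final), 30 min dark, luminescence read.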
L3MBTL1 block – L3MBTL1 (human) inhibition; Q9Y468; AlphaScreen L3MBTL1–H3K9me1 peptide binding; Potency, µM (highest dose often 57.1 µM), usual class: inhibitors; actives 0.66% (n = 230,000); further: nearly all actives have a fitted effect of over 60% in size
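Read-out is AlphaScreen signal from streptavidin donor and nickel chelate acceptor beads (10 ug/mL final each) bridging L3MBTL1 (50 nM) and biotinylated K9-monomethylated H3(1-15) peptide (75 nM), after 30 min compound exposure at room temperature.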
Numbers stand for hits; n = inactive; u = inconclusive; x = not tested or not shown; ! = not confirmed by another sample; [ ] = dose if it differs, or a comment. Unless noted, the call rests on the fitted dose curve; in most records, active means well fitted inhibition curve with a large enough effect; inconclusive means small, poorly fitted or top-dose-only effect; inactive means no such curve, though single readings can be large or run the other way.

SMILES	PI5P4Ka inh	BAZ2B block	JMJD2A Tudor inh	G9a inh	HP1b binding inh	L3MBTL1 block
Cc1cccc2cc3c(N)c(C#N)sc3nc12	n	n	n	7.94µM	n	n
Cn1cccc1CNC1CCCCC1	x	n	n	50µM	n	x
CN1CCN(c2ccc(NC(=S)NC(=O)c3cccc4c(Br)cccc34)cc2)CC1	n	u	n	6.3µM	n	x
O=C1CCCC2=C1C(c1cccc(O)c1)C1=C(N2)c2ccccc2C1=O (stereo not given)	n	n	n	31.6µM	n	n
Cn1c(SCCc2ccc([N+](=O)[O-])cc2)nccc1=O	n	x	n	x	n	x
CCC(C)c1ccc(-n2c(=O)c3ccccc3n3c(=S)[nH]nc23)cc1 (stereo not given)	n	n	n	1.1µM	n	x
CCOc1ccccc1NC(=O)C(NCC1(N2CCCCC2)CCCCC1)c1ccccc1 (stereo not given)	n	79µM	79µM	n	n	x
C=CCc1cccc(/C=N/n2c(C)nnc2C)c1O	n	n	u	n[0.501 µM]	n	n
O=C(C1Cc2ccccc2CN1S(=O)(=O)c1ccc(F)cc1)N1CCOCC1 (stereo not given)	x	n	n	n	n	x
Cc1cc(NS(=O)(=O)c2ccc(NC(=O)COc3ccccc3Br)cc2)no1	x	n	n	n	n	x
CCCCCn1c(CCNC(=O)c2cccc(C)c2)nc2ccccc21	x	n	n	n	n	x
CC(=O)N1CCN(C)CC1	x	x	x	n	x	x
O=C(N/N=C/c1c(O)n(-c2ccccc2Cl)c(=O)c2ccccc12)C1COc2ccccc2O1 (stereo not given)	-53	n	u	n	n	n
Cc1cc(C)n2nc(-c3ccsc3-n3c(C)ccc3C)cc2n1	n	n	u	50µM	n	n
C=CCn1c(SCC)nc2ccccc2c1=O	x	x	n	x	n	x
COc1ccc(OC)c(-n2nnnc2SCC(=O)Nc2ccccc2OC)c1	n	n	n	n[0.501 µM]	n	n[2.29 µM]
COc1ccc(-c2[nH]c(-c3cccc(OC)c3)nc2SCC(=O)NC2CCCC2)cc1	n	u	u	79µM!	n	n
N#Cc1c(Sc2ncc(C(F)(F)F)cc2Cl)nsc1C/C=N\OCc1c(F)cccc1Cl	n	40µM	u	10µM	n	x
COC(=O)c1ccccc1NC(=O)Cn1c(=O)n(-c2cccc(OC)c2)c(=O)c2c(C)c(C(=O)N(C)C)sc21	x	n	n	n	n	x
CCN1C(=O)/C(=C\c2ccncc2)SC1=S	n	u	u	n[12.7 µM]	n	x
Cc1ccc(C)c(CN2CCCN(Cc3ccc(F)cc3)S2(=O)=O)c1	x	n	n	n	n	x
CCOC(=O)c1c(NC(=S)Nc2cccnc2)sc(C)c1C	n	u	n	45µM	n	x
Cc1ccc(S(=O)(=O)N2CC=C(c3c(C)n(C)c4ccccc34)CC2)cc1	n	u	u	u	u	n
O=C(O)c1ccc(-n2cccc2/C=C2/NC(=O)N(c3cccc(Cl)c3)C2=O)cc1	-79	16µM	20µM	8.9µM	u	x
COC(=O)c1ccc(NC(=O)C2C3C=CC(C3)C2C(=O)O)cc1 (stereo not given)	n	n	n	n	n	x
SMILES	PI5P4Ka inh	BAZ2B block	JMJD2A Tudor inh	G9a inh	HP1b binding inh	L3MBTL1 block
N#C/C(=C/c1cn[nH]c1-c1cccc(Br)c1)C(=O)O	u	n	n	n	n	n
O=C1C=CC(=O)N1c1ccc(Sc2ccc([N+](=O)[O-])cc2)cc1	x	u	x	8.9µM	x	n
CC(C)SC1=NC(C)(C)C=C(/C=C/c2ccc(Cl)cc2Cl)N1	n	u	n	45µM	n	x
CCCCn1c(=O)nc2n(-c3ccc(Cl)cc3)c3ccccc3cc-2c1=O	n	n	n	40µM	n	n
CC1=C(C(=O)OCc2ccc(C)cc2)C(c2ccccc2F)CC(=O)N1 (stereo not given)	x	n	n	n	n	x
O=C(Nc1ccc2nc(SCCOc3ccccc3Cl)sc2c1)c1cccs1	x	n	n	n	n	x
Cc1ccc2cccc(NC(=O)C(C)(C)Oc3ccc(Br)cc3)c2n1	x	n	n	n	n	x
CCCCCn1c(N)c(-c2nc3ccccc3o2)c2c([N+](=O)[O-])nn(C)c(=O)c21	n	u	45µM	n	n	n
COc1ccc2cc(C(=O)N3CCN(c4ccc(F)cc4)CC3)[nH]c2c1	n	n	n	50µM	n	x
CC1CCN(CCOCCOc2ccc(Cl)cc2Br)CC1	x	79µM	4.5µM	10µM	u	n
Cc1ccc(S(=O)(=O)N2CCOCC2)cc1-c1n[nH]c(=S)n1-c1ccccc1	n	n	6.3µM	n[12.7 µM]	n	n
C=CCNCCOc1ccc(C)cc1[N+](=O)[O-]	n	40µM	50µM	x	u	n
O=[N+]([O-])c1ccc(SCCc2ccccn2)cc1	n	n	n	13µM	n	x
Cc1cc(NCc2ccncc2)ccc1Br	n	50µM	18µM	x	u	n
Cc1ccc(C(=O)OCC(=O)N(CC(C)C)c2c(N)n(Cc3ccccc3)c(=O)[nH]c2=O)s1	n	n	n	79µM	n	x
COc1ccc(-n2c(Cc3cccn3C)nnc2SCC(=O)Nc2ccc(F)cc2)cc1	n	u	n	35µM	n	n
O=C(c1cc2cc(F)ccc2[nH]1)N1CCN(c2cccc(Cl)c2)CC1	n	n	n	n	n	x
Cc1nc(N2CCOCC2)c2c(C(=O)N3CCN(c4cc(Cl)ccc4C)CC3)c(C)oc2n1	x	n	n	n	n	x
CCc1sc(C(=O)NCc2ccco2)cc1Br	n	u	n	56µM	n	n
COc1cccc(CNC(=O)c2ccc(-c3nc(CS(=O)c4ccccc4)c(C)o3)cc2)c1 (stereo not given)	x	n	n	u	n	x
CCOC(=O)C1CCN(S(=O)(=O)c2cc(-c3cc(C)no3)ccc2OC)CC1	x	n	n	n	n	x
CCOc1ccc(-n2c(SC(C)C(=O)OC)nc3c([nH]c4ccccc43)c2=O)cc1 (stereo not given)	x	n	n	n	n	x
O=C(Nc1nccs1)c1cccnc1Cl	n	n	n	n	n	x
COc1ccc(OC)c(CN2CCC(N3CCC(C(=O)NC4CC4)CC3)CC2)c1	n	n	n	x	n	x
CCCCOc1ccc(C(=O)N/C(=C/C=C/c2ccccc2)C(=O)O)cc1	n	u	n	50.1µM	n	n
COc1ccc(CNCCNC(=O)c2cccs2)cc1OC	n	x	20µM	11µM	u	n
COc1ccc(N2CCN(Cc3cc(=O)oc4cc5c(cc34)CCCC5)CC2)cc1	n	n	n	n	n	n
